Test results as given in PubChem BioAssay AID1159580 (chemical genetic matrix, 2015).
In all, about 5,500 compounds went through this assay and about 2,000 (36%) were called active. Another 18% or so got no clear call; they are omitted. Cut-off read from the data, not from the text of the source: active = normalized growth mostly below about 0.91 (no sharp cut-off); inconclusive = no clear call, values can overlap the other calls; inactive = mostly above about 0.92. Some of the results follow.

Assay: chemical genetic growth profiling, strain panel (AID 1159580);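 note: tested at 20 µM; growth read once vehicle control cultures reached saturation at 30 °C; 1 = growth at the plate median or of vehicle wells; lower values mean less growth of the strain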
Settings: S. cerevisiae deletion strains, growth OD

Measured: normalized growth

Cc1cn([C@H]2C=C[C@@H](CO)O2)c(=O)[nH]c1=O
inactive: locus YAL040C, strain CLN3, active compounds read low 0.999 | locus YCL061C, strain MRC1 (second series), active compounds read low 1.01 | locus YDR363W, strain ESC2, active compounds read low 0.976 | locus YER002W, strain NOP16, active compounds read low 1 | locus YGR078C, strain PAC10, active compounds read low 1.02 | locus YMR263W, strain SAP30, active compounds read low 0.998 | locus YMR307W, strain GAS1, active compounds read low 0.994 | locus YNL175C, strain NOP13, active compounds read low 0.993 | locus YNL197C, strain WHI3, active compounds read low 0.995 | locus YNL224C, strain SQS1, active compounds read low 1 | locus YNL322C, strain KRE1, active compounds read low 0.994 | locus YOR083W, strain WHI5 (second series), active compounds read low 1.06 | locus YPL055C, strain LGE1, active compounds read low 0.974 | locus YPL241C, strain CIN2, active compounds read low 1
